17 compounds from PubChem BioAssay can be followed below.

The source made the active and inactive calls. Unless noted, the rule behind the calls is not given here.

The test system of assay [1] is XIP peptide (Xip251-270) binding. Nature of the assay: XIP fragment 251-270 binding compounds – biochemical, small-molecule microarray, fluorescence 635/667 nm, 0.1 µg/mL protein, primary screen (AID 1182). To be noted: fluorescent protein binding, 635 nm, higher = more signal, called active from +8 up or from −8 down.
Another assay relates to XIP peptide (Xip251-270). Description: compounds binding XIP fragment 251-270 – biochemical, small-molecule microarray, fluorescence 635/667 nm, 0.5 µg/mL protein, primary screen (AID 1183). The conditions noted are these: fluorescence 635 nm, higher = more signal.
Assay [2] is described as follows: blood-stage malaria parasite viability loss – strain 3D7, DAPI fluorescence, 100 nL, primary screen (AID 1184).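 Note: parasites grown inside human red blood cells in medium with human serum.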 The conditions noted are these: P. falciparum 3D7 growth, 3 d, higher = more signal.
The target in assay [3] is Homeobox protein Hox-A13 (Mus musculus) (UniProt Q62424). Nature of the assay: disruptors of Hoxa13 oligonucleotide interaction – biochemical, fluorescence polarization, labeled oligonucleotide, primary screen (AID 1185). To be noted: Hoxa13:DNA binding, 15 min, higher = more signal, called active from +8 up or from −8 down.
Homeobox protein Hox-A13 (Mus musculus), sequence (Q62424 whole entry, looked up): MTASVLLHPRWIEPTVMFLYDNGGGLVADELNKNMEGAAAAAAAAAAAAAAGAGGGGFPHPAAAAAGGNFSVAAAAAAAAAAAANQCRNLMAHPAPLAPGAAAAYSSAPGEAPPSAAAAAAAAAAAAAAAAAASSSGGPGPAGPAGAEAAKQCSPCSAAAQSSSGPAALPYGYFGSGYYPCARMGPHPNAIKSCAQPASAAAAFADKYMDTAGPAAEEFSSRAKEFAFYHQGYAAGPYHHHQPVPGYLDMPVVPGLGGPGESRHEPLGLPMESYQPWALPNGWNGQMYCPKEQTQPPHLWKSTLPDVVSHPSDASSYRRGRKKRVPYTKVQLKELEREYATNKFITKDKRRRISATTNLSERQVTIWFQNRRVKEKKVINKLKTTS
A short description of assay [4]: blockers of DNA damage checkpoint Chk1 activation – imaging, HeLa, hydroxyurea, phospho-Chk1 antibody, percent positive cells, primary screen (AID 1186). The conditions noted are these: hydroxyurea-induced phospho-Chk1 immunofluorescence imaging, higher = more signal.
A short description of assay [5]: blockers of DNA damage checkpoint Chk1 activation – imaging, HeLa, hydroxyurea, phospho-Chk1 nuclear intensity, primary screen (AID 1187). To be noted: hydroxyurea-induced phospho-Chk1 immunofluorescence imaging, higher = more signal.

Turning to `NCCCCCNC(=O)[C@@H]1C[C@@H]2C(=O)NCC(=O)N2[C@@H]1c1cccc(OCCO)c1`, the composite z-score in assay [1] was 0.318 (inactive); in the assay with XIP peptide (Xip251-270), 0.782. Also, the z-score in assay [2] was -1.28; in assay [3] it was -1.43 (inactive); in assay [4] it was 0.518 (inactive); in assay [5], 0.503 (inactive).

For the compound `CCCCC(=C=CC[C@@H](O)c1ccccc1OCCO)C[C@@H](O)COCc1ccccc1`, the composite z-score was -0.175 (inactive) in assay [1] and 0.868 in the assay with XIP peptide (Xip251-270). The z-score was -1.67 in assay [2], -4.72 (inactive) in assay [3], 0.193 (inactive) in assay [4] and 1.06 (inactive) in assay [5].

`O=C1NC(=O)C2C1C=CC(C(O)c1c(F)cccc1Cl)N2Nc1ccc(Cl)cc1Cl` (configuration not stated): the composite z-score in assay [1] is 0.831 (inactive); with XIP peptide (Xip251-270) it was 0.709. Also, the z-score in assay [2] was -0.0027; in assay [3] it was -6.24 (inactive); in assay [4], 1.05 (inactive); in assay [5], 0.702 (inactive).

Consider `C=CC[C@]1(C(=O)NCCN2CCOCC2)N=C(c2ccc(OCCCO)cc2)O[C@H]1c1ccccc1CN=[N+]=[N-]`, for which the composite z-score in assay [1] was 0.882 (inactive); in the assay on XIP peptide (Xip251-270), 0.887. Moreover, the z-score in assay [2] is -2.29; in assay [3] it was -4.74 (inactive); in assay [4], -0.005 (inactive); in assay [5] it was 0.23 (inactive).

`O=C1NC(=O)C2C1C=CC(C(O)c1ccco1)N2Nc1ccccn1` (configuration not stated): the composite z-score was -0.409 (inactive) in assay [1] and -0.195 in the assay with XIP peptide (Xip251-270). Besides, the z-score in assay [2] is 1.36; in assay [3] it was -3.55 (inactive); in assay [4], 0.0556 (inactive); in assay [5], -0.0488 (inactive).

Consider `CN(C)CCCNC(=O)[C@@]1(c2ccc([N+](=O)[O-])cc2)CC(=O)N(CC23CC4CC(CC(C4)C2)C3)[C@@H]1c1ccc(CO)cc1I`, for which the results for the composite z-score (in assay [1]; with XIP peptide (Xip251-270)) were 0.166 (inactive) and 0.86, respectively. For the same compound, the z-score in assay [2] was -2.16; in assay [3] it was 8.34 (active); in assay [4] it was -0.449 (inactive); in assay [5], -0.766 (inactive).

Turning to `COCCOC(=O)N1C(=O)[C@@]2(c3cc(C#CC4=CCCCC4)ccc31)[C@H](c1ccc(OCCO)cc1)N1[C@H](c3ccccc3)[C@H](c3ccccc3)OC(=O)[C@H]1[C@@H]2C(=O)NC[C@H](O)c1ccccc1`, the composite z-score is 0.575 (inactive) in assay [1] and 0.622 with XIP peptide (Xip251-270). Also, the z-score in assay [2] was -2.1; in assay [3], 1.86 (inactive); in assay [4], 0.107 (inactive); in assay [5] it was 0.576 (inactive).

As for `[N-]=[N+]=NCc1ccccc1C[C@@]1(C(=O)N2CCCCC2)N=C(c2ccc(OCCCO)cc2)O[C@@H]1c1ccccc1`, the composite z-score in assay [1] was -0.194 (inactive); in the assay on XIP peptide (Xip251-270) it was 0.434. Further, the z-score in assay [2] is -2.38; in assay [3], -4.86 (inactive); in assay [4], -0.219 (inactive); in assay [5], -0.234 (inactive).

Turning to `COC(=O)C(CC#Cc1ccc2c(c1)[C@]1(C(=O)N2)[C@H](c2ccccc2OCCO)N2[C@H](c3ccccc3)[C@H](c3ccccc3)OC(=O)[C@H]2[C@@H]1C(=O)NC[C@H](O)c1ccccc1)C(=O)OC`, the composite z-score was 1.8 (inactive) in assay [1] and 0.777 with XIP peptide (Xip251-270). Further, the z-score in assay [2] was -2.22; in assay [3], -1.59 (inactive); in assay [4], -0.124 (inactive); in assay [5] it was -0.553 (inactive).

Take `CN1C(=O)C2C=CC(C(O)c3ccc(F)cc3)N(Nc3ccccc3)C2C1=O` (configuration not stated): the values for the composite z-score (in assay [1]; in the assay on XIP peptide (Xip251-270)) were 0.477 (inactive) and 0.466, respectively. Moreover, the z-score in assay [2] is -0.102; in assay [3], -2.9 (inactive); in assay [4] it was 0.264 (inactive); in assay [5], -0.232 (inactive).

With `CN(C)C(=O)[C@@]1(Cc2ccccc2CN=[N+]=[N-])N=C(c2ccc(OCCCO)cc2)O[C@H]1c1ccccc1CN=[N+]=[N-]`, the composite z-score in assay [1] was 0.105 (inactive); in the assay with XIP peptide (Xip251-270), 0.707. The z-score in assay [2] is -2.15; in assay [3] it was -2.04 (inactive); in assay [4], -0.0765 (inactive); in assay [5], 0.127 (inactive).

Take `CN(C)C(=O)[C@@]1(CCS(=O)(=O)c2ccccc2)N=C(c2ccc(OCCCO)cc2)O[C@H]1c1ccccc1`: the composite z-score in assay [1] was 0.77 (inactive); in the assay with XIP peptide (Xip251-270), 0.704. Besides, the z-score in assay [2] was -1.48; in assay [3] it was -6.87 (inactive); in assay [4] it was -0.13 (inactive); in assay [5], -0.0208 (inactive).

As to `CCC[C@@H]1C[C@@]1(CCC)[C@@H](NC(=O)OCc1ccccc1)c1ccc(-c2ccccc2)cc1`, the composite z-score was -0.384 (inactive) in assay [1] and -0.237 with XIP peptide (Xip251-270). Moreover, the z-score in assay [2] was -0.54; in assay [3] it was -3.15 (inactive); in assay [4] it was 0.977 (inactive); in assay [5], 0.198 (inactive).

Consider `CC[C@H]1C2=C3C(CC[C@H]4C(OCc5ccc(F)cc5C(F)(F)F)OC[C@](C)([C@@H]34)N(C(=O)OC(C)(C)C)C2)C(COC)C1COC` (some centres not stated), for which the composite z-score in assay [1] is 0.716 (inactive); in the assay on XIP peptide (Xip251-270), -0.379. Also, the z-score in assay [2] is 0.133; in assay [3], -1.11 (inactive); in assay [4], 0.645 (inactive); in assay [5], 0.217 (inactive).

As for `COCCOC(=O)N1C(=O)[C@@]2(c3cc(C#Cc4ccc(OC)cc4)ccc31)[C@H](C(=O)Nc1nc3ccccc3s1)[C@H]1C(=O)O[C@H](c3ccccc3)[C@H](c3ccccc3)N1[C@@H]2c1ccc(OCCO)cc1`, the figures for the composite z-score (in assay [1]; in the assay with XIP peptide (Xip251-270)) were 0.127 (inactive) and 0.623, respectively. Moreover, the z-score was -1.69 in assay [2], 2.34 (inactive) in assay [3], 0.0676 (inactive) in assay [4] and 0.0745 (inactive) in assay [5].

In the case of `CCCCN1CC=CC23O[C@@H]4/C=C\CCC(C)OC(=O)C4[C@H]2C(=O)N(C(CO)C(C)C)[C@@H]3C1=O` (some centres not stated), the results for the composite z-score (in assay [1]; with XIP peptide (Xip251-270)) were 0.743 (inactive) and 0.844, respectively. Besides, the z-score in assay [2] is -0.36; in assay [3], -5.09 (inactive); in assay [4], -0.428 (inactive); in assay [5] it was -0.543 (inactive).

`COC(=O)[C@@]1(Cc2ccc(F)cc2)[C@H]2c3cc(C(=O)N4CCCC4)n(CCc4ccc(O)c(O)c4)c3C[C@H]2CN1C(=O)c1ccccc1`: the composite z-score in assay [1] was 1.19 (inactive); with XIP peptide (Xip251-270), -0.892. Also, the z-score was -1.47 in assay [2], -4.67 (inactive) in assay [3], 0.333 (inactive) in assay [4] and 0.303 (inactive) in assay [5].
